# Laboratory results taken from PubChem BioAssay (NCI).
# About 79,000 compounds went through this panel and 15% of them were active in at least one assay; those are over-represented in the sample as a whole. Values without a mark were called inactive. The source made the active and inactive calls. Rule as the data show it: active = growth inhibition above about 70%; inactive = the rest.
# Experiments:
# [1] = NCI Yeast Anticancer Drug Screen. Data for the rad52 strain (AID 147);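 also: 0% = growth of vehicle-treated control cultures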; conditions: S. cerevisiae rad52 mutant growth inhibition, stronger effect = higher value
# How it was run: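 The repair-mutant yeast strain was incubated with compounds, then growth was read and inhibition derived relative to vehicle.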
# [2] = NCI Yeast Anticancer Drug Screen. Data for the wt1 strain (AID 149);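 also: 0% = growth of vehicle-treated wt1 cultures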; conditions: S. cerevisiae wt1 strain (SPY 50644) growth inhibition, stronger effect = higher value
# How it was run: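 Readout: yeast growth inhibition, normalised to vehicle controls, in the wt1 strain exposed to test compounds.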
# [3] = NCI Yeast Anticancer Drug Screen. Data for the rad50EPP+ strain (AID 151);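 also: 0% = growth of vehicle-treated control cultures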; conditions: S. cerevisiae rad50 mutant strain, stronger effect = higher value
# How it was run: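 Vehicle-normalised growth inhibition; rad50EPP+ yeast strain, altered in DNA damage repair, compound-treated.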
# [4] = NCI Yeast Anticancer Drug Screen. Data for the mgt1 strain (AID 153); conditions: S. cerevisiae mgt1 mutant growth inhibition, stronger effect = higher value
# How it was run: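 Vehicle-normalized growth inhibition is determined in mgt1 yeast, a strain selected for a defined alteration in DNA repair or cell cycle control.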
# [5] = NCI Yeast Anticancer Drug Screen. Data for the rad50 strain (AID 155);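 also: 0% = growth of vehicle-only cultures of the same strain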; conditions: S. cerevisiae rad50 strain growth inhibition, stronger effect = higher value
# How it was run: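 Compounds were tested on a yeast strain with an engineered DNA damage repair alteration; the reported value is growth inhibition normalised to vehicle treatment.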
# [6] = NCI Yeast Anticancer Drug Screen. Data for the mec2-1 strain (AID 157); conditions: S. cerevisiae mec2-1 strain, stronger effect = higher value
# How it was run: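 Mutant yeast (mec2-1) grown with compound; growth inhibition relative to vehicle control reported.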
# [7] = NCI Yeast Anticancer Drug Screen. Data for the rad14 strain (AID 159);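 also: 0% = growth of vehicle-treated control cultures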; conditions: S. cerevisiae rad14 strain growth inhibition, stronger effect = higher value
# How it was run: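 Compound-treated yeast with a defined DNA-repair lesion; growth inhibition normalised to vehicle-treated cultures.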
# [8] = NCI Yeast Anticancer Drug Screen. Data for the sgs1 mgt1 strain (AID 161);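 also: 0% = growth of cultures given vehicle only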; conditions: S. cerevisiae sgs1 mgt1 strain, stronger effect = higher value
# How it was run: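 Compounds are added to genetically altered yeast, and growth is compared with cultures given vehicle alone to give percent inhibition.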
# [9] = NCI Yeast Anticancer Drug Screen. Data for the CLN2oe strain (AID 163);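 also: 0% = growth of vehicle-only control cultures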; conditions: S. cerevisiae CLN2oe strain, stronger effect = higher value
# How it was run: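 Compounds are applied to yeast harbouring a defined cell-cycle control change; reduced growth compared with vehicle-treated controls gives the value.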
# [10] = NCI Yeast Anticancer Drug Screen. Data for the cln2 rad14 strain (AID 165);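 also: 0% = growth equal to vehicle treated cultures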; conditions: S. cerevisiae cln2 rad14 strain, stronger effect = higher value
# How it was run: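 Readout is yeast growth inhibition versus vehicle-treated controls, using a strain with cln2 and rad14 alterations exposed to compound.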
# [11] = NCI Yeast Anticancer Drug Screen. Data for the bub3 strain (AID 167); conditions: S. cerevisiae bub3 mutant strain, stronger effect = higher value
# How it was run: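 Growth of a checkpoint-deficient yeast mutant is measured after compound exposure. Values represent inhibition relative to vehicle.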
# [12] = NCI Yeast Anticancer Drug Screen. Data for the wt2 strain (AID 169);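 also: 0% = growth of vehicle-treated yeast cultures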; conditions: S. cerevisiae wt2 strain growth inhibition, stronger effect = higher value
# How it was run: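 Against vehicle-treated controls, the growth of yeast exposed to each compound was compared, and the inhibition was recorded.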
# [13] = NCI Yeast Anticancer Drug Screen. Data for the mlh1 strain (AID 171);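 also: 0% = growth of vehicle-treated control cultures of the same strain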; conditions: S. cerevisiae mlh1 strain growth inhibition, stronger effect = higher value
# How it was run: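 Measured: yeast growth. Reference: vehicle-treated controls. Organism: strain with a defined alteration affecting DNA damage repair or cell cycle control, treated with compound.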
# [14] = NCI Yeast Anticancer Drug Screen. Data for the sgs1 strain (AID 173);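 also: 0% = growth of vehicle-only control cultures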; conditions: S. cerevisiae sgs1 mutant, stronger effect = higher value
# How it was run: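 Each compound was added to cultures of the altered yeast strain. Growth was recorded, and inhibition was derived by comparison with vehicle controls.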
# [15] = NCI Yeast Anticancer Drug Screen. Data for the mlh1 rad18 strain (AID 175); conditions: S. cerevisiae mlh1 rad18 strain growth inhibition, stronger effect = higher value
# How it was run: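 Genetically defined yeast (DNA repair-deficient) exposed to compounds; growth inhibition determined relative to vehicle.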
# [16] = at 5.0 µM (retest, dose inferred, filed as 0.5)
# [17] = at 50.0 µM (retest, dose inferred, filed as 5.0)
smiles,measurement,setting,value
O=c1oc2ccccc2c(O)c1C(c1ccc2c(c1)Cc1ccccc1-2)c1c(O)c2ccccc2oc1=O,growth inhibition,[1]; at 1.2 µM,-7%
same,growth inhibition,[1]; at 3.7 µM,15%
same,growth inhibition,[1]; at 11.0 µM,19%
same,growth inhibition,[1]; at 33.0 µM,65%
same,growth inhibition,[1]; at 100.0 µM,96% (active)
same,growth inhibition,[2]; at 1.2 µM,-16%
same,growth inhibition,[2]; at 3.7 µM,-5%
same,growth inhibition,[2]; at 11.0 µM,5%
same,growth inhibition,[2]; at 33.0 µM,53%
same,growth inhibition,[2]; at 100.0 µM,97% (active)
same,growth inhibition,[3]; at 1.2 µM,-16%
same,growth inhibition,[3]; at 3.7 µM,43%
same,growth inhibition,[3]; at 11.0 µM,46%
same,growth inhibition,[3]; at 33.0 µM,50%
same,growth inhibition,[3]; at 100.0 µM,51%
same,growth inhibition,[4]; at 1.2 µM,6%
same,growth inhibition,[4]; at 3.7 µM,8%
same,growth inhibition,[4]; at 11.0 µM,31%
same,growth inhibition,[4]; at 33.0 µM,97% (active)
same,growth inhibition,[4]; at 100.0 µM,97% (active)
same,growth inhibition,[5]; at 1.2 µM,1%
same,growth inhibition,[5]; at 3.7 µM,14%
same,growth inhibition,[5]; [16],17%
same,growth inhibition,[5]; at 11.0 µM,22%
same,growth inhibition,[5]; at 33.0 µM,61%
same,growth inhibition,[5]; [17],5%
same,growth inhibition,[5]; at 50.0 µM,70.2% (active)
same,growth inhibition,[5]; at 100.0 µM,96% (active)
same,growth inhibition,[6]; at 1.2 µM,-18%
same,growth inhibition,[6]; at 3.7 µM,-4%
same,growth inhibition,[6]; [16],12%
same,growth inhibition,[6]; at 11.0 µM,25%
same,growth inhibition,[6]; at 33.0 µM,95% (active)
same,growth inhibition,[6]; [17],92% (active)
same,growth inhibition,[6]; at 50.0 µM,89% (active)
same,growth inhibition,[6]; at 100.0 µM,97% (active)
same,growth inhibition,[7]; at 1.2 µM,9%
same,growth inhibition,[7]; at 3.7 µM,14%
same,growth inhibition,[7]; at 11.0 µM,18%
same,growth inhibition,[7]; at 33.0 µM,97% (active)
same,growth inhibition,[7]; at 100.0 µM,98% (active)
same,growth inhibition,[8]; [16],-14%
same,growth inhibition,[8]; [17],96% (active)
same,growth inhibition,[8]; at 50.0 µM,73.4% (active)
same,growth inhibition,[9]; at 1.2 µM,23%
same,growth inhibition,[9]; at 3.7 µM,0%
same,growth inhibition,[9]; at 11.0 µM,15%
same,growth inhibition,[9]; at 33.0 µM,91% (active)
same,growth inhibition,[9]; at 100.0 µM,97% (active)
same,growth inhibition,[10]; [16],10%
same,growth inhibition,[10]; [17],95% (active)
same,growth inhibition,[10]; at 50.0 µM,79% (active)
same,growth inhibition,[11]; at 1.2 µM,-7%
same,growth inhibition,[11]; at 3.7 µM,-2%
same,growth inhibition,[11]; [16],18%
same,growth inhibition,[11]; at 11.0 µM,13%
same,growth inhibition,[11]; at 33.0 µM,63%
same,growth inhibition,[11]; [17],95% (active)
same,growth inhibition,[11]; at 50.0 µM,75.9% (active)
same,growth inhibition,[11]; at 100.0 µM,96% (active)
same,growth inhibition,[12]; at 1.2 µM,-17%
same,growth inhibition,[12]; at 3.7 µM,-14%
same,growth inhibition,[12]; at 11.0 µM,52%
same,growth inhibition,[12]; at 33.0 µM,95% (active)
same,growth inhibition,[12]; at 100.0 µM,93% (active)
same,growth inhibition,[13]; at 1.2 µM,4%
same,growth inhibition,[13]; at 3.7 µM,3%
same,growth inhibition,[13]; at 11.0 µM,25%
same,growth inhibition,[13]; at 33.0 µM,96% (active)
same,growth inhibition,[13]; at 100.0 µM,98% (active)
same,growth inhibition,[14]; at 1.2 µM,18%
same,growth inhibition,[14]; at 3.7 µM,29%
same,growth inhibition,[14]; at 11.0 µM,17%
same,growth inhibition,[14]; at 33.0 µM,83% (active)
same,growth inhibition,[14]; at 100.0 µM,97% (active)
same,growth inhibition,[15]; [16],14%
same,growth inhibition,[15]; [17],59%
same,growth inhibition,[15]; at 50.0 µM,88% (active)
